Measurements from PMC4336329 (PLoS ONE, 2015).
The campaign covered roughly 310,000 compounds. About 14,000 (4.5%) showed an effect of 50% or more. Effects have a minus sign here. The sample holds strong results, similar compounds and a random draw of the others, so the mix is not that of the screen.

What follows are molecules tested against human ether-à-go-go-related gene (hERG) potassium channel (human, UniProt Q12809) (assay: primary screen, population patch clamp on CHO cells stably expressing hERG; higher = less effect of the substance).
Chain of human ether-à-go-go-related gene (hERG) potassium channel (Q12809 whole entry, looked up): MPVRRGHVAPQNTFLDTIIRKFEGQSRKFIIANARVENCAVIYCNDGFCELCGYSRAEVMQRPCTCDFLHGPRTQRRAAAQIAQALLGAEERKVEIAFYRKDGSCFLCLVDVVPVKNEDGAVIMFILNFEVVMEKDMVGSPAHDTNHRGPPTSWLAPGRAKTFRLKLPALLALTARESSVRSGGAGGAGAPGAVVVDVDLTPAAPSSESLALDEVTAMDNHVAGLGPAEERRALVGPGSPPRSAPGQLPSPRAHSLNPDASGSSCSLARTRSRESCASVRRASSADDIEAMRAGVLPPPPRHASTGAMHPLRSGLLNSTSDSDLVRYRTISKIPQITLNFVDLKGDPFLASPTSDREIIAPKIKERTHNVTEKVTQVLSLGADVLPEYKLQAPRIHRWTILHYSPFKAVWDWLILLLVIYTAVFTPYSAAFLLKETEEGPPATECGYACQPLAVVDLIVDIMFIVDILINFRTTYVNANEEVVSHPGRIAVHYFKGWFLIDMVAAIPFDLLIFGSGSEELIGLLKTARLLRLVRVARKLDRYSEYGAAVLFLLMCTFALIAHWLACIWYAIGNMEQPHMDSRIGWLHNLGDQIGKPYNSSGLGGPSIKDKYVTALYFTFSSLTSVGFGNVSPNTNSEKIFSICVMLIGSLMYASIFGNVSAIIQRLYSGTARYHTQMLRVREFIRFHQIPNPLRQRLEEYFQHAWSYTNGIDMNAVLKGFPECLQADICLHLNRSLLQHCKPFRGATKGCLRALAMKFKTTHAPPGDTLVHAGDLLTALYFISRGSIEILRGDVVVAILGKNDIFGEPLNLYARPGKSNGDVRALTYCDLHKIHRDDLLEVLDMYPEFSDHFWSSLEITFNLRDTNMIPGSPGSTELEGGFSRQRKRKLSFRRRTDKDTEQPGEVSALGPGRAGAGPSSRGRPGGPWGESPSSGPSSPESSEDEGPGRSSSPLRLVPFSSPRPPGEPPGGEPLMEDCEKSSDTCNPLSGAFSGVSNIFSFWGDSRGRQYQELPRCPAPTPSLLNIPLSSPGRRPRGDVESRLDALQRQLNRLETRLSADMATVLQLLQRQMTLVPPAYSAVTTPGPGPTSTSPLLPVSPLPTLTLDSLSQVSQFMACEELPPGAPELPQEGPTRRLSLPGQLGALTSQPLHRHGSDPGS
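Further: peak tail current of the secondary pulse compared with the same well before compound.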

Row | Structure (SMILES) | hERG current change (%, negative = inhibition) at 10uM [%]
1 | CCOCCCn1c(SCC(=O)Nc2ccc(OC)cc2)nc2ccccc2c1=O | -11
2 | O=c1cc2c(nn1Cc1ccccc1)-c1ccccc1CC2 | -17.6
3 | COCC(=O)NC1CCN(CC(=O)Nc2ccc(OC)cc2[N+](=O)[O-])CC1 | -2.46
4 | COc1ccc(Nc2nc(N)c([N+](=O)[O-])c(N3CCCC3)n2)cc1 | -22.8
5 | COc1cccc(C(=O)NCCCn2ccnc2)c1 | 7.29
6 | CN1CCN(C(=S)c2ccc(-c3cc(Cl)ccc3Cl)o2)CC1 | -20.7
7 | O=C(CSc1nnc(NC(=O)c2ccc(F)cc2F)s1)NC1CCCC1 | 17.7
8 | CCN1CCN(C(c2cccnc2)c2cc(Cl)c3cccnc3c2O)CC1 (stereo not shown) | -72.4
9 | Cc1cccc(N2CN=C3SCC(=O)N3C2)c1 | 0.175
10 | CCn1c(C(C)NC(=O)c2cccc(C)c2)nc2ccccc21 (stereo not shown) | -19.6
11 | C#Cc1ccc([C@@H]2C=C(C(=O)NC3CC3)O[C@H](OCc3ccc(CO)cc3)C2)cc1 | -3.96
12 | Cc1ccc2nc(-c3cccnc3)oc2c1 | 5.22
13 | CCC1CCc2sc(C(=O)NCc3ccccn3)cc2C1 (stereo not shown) | -3.79
14 | CCOc1ccc(S(=O)(=O)N(CC)CC(=O)N2CCOCC2)cc1C | 6.73
15 | Cc1ccc(S(=O)(=O)N(C)C)cc1NC(=O)CSc1nc2ccccc2[nH]1 | -29.4
16 | CCN1CCN(S(=O)(=O)c2ccc(C)c([N+](=O)[O-])c2)CC1 | -0.352
17 | CCOC(=O)C1C(=O)C=C(c2ccc(C)cc2)CC1c1ccco1 (stereo not shown) | 5.34
18 | O=C(COc1ccccc1C(=O)NCC1CCCO1)Nc1ccc(Cl)cc1Cl (stereo not shown) | -14
19 | Cc1[nH]c2ccccc2c1C(=O)COC(=O)c1ccc[n+]([O-])c1 | 0.499
20 | COc1ccc(NS(=O)(=O)c2ccc(O)c(C(=O)OCC(=O)N3CCCCC3)c2)cc1 | -7.02
21 | CN(CC(=O)NCc1ccccc1)Cc1ccc(Cl)cc1 | -22.9
22 | O=C(CSc1nnc(-c2ccc(OC(F)F)cc2)o1)N1CCOCC1 | -57
23 | CCCN1CCCC(C(=O)c2cc(C)c(OC)c(C)c2)C1 (stereo not shown) | -3.65

Row | Structure (SMILES) | hERG current change (%, negative = inhibition) at 10uM [%]
24 | Cc1ccc(S(=O)(=O)NC(C)(C)CSc2ncccn2)cc1 | -4.42
25 | CCc1cccc(CC)c1C(OC(C)=O)c1cccnc1 (stereo not shown) | -0.238
26 | Cc1ccc2c(c1)C(c1ccccc1)N(C(=O)c1ccccc1[N+](=O)[O-])CC(=O)N2 (stereo not shown) | -40.5
27 | O=C(C(Cc1ccccc1)n1cccc1)N1CCCCC1 (stereo not shown) | 2.03
28 | CCCC(=O)n1nc(-c2cccnc2)nc1N | -27.1
29 | CC(C(=O)Nc1nc2ccccc2s1)n1cc([N+](=O)[O-])cn1 (stereo not shown) | -69.5
30 | COc1ccc(Cc2noc(CN(C)CCc3ccccc3)n2)cc1OC | 7.3
31 | O=C(Nc1ccc(CN2CCCCC2)cc1)c1cccc(Br)c1 | -86.7
32 | CCCc1cc(=O)n(-c2nc3ccccc3s2)[nH]1 | 11.2
33 | COCCNC(=S)N1CCN(c2cccc(C(F)(F)F)c2)CC1 | -12.2
34 | O=C1CC2(CCN(C(=O)COc3ccc(F)cc3)CC2)Oc2ccccc21 | -42.6
35 | O=C(CSc1ccc2nnc(-c3ccccc3)n2n1)N1CCCCC1 | -59.7
36 | COc1ccc([N+](=O)[O-])cc1N(CC(O)CN(CC(C)C)CC(C)C)S(=O)(=O)c1ccc(C)cc1.Cl (stereo not shown) | -13.7
37 | OCCOc1cccc(CN2CCC(CO)(CCOc3ccccc3)CC2)c1 | -51.3
38 | N#Cc1ccccc1NC(=S)NC(=O)C1CCC1 | 9.95
39 | CCOC(=O)C1(CCOc2ccccc2)CCN(Cc2ccc(OC)c(COC)c2)CC1 | -80.2
40 | Cc1nn2c(NCCCN(C)C)c3c(nc2c1-c1ccccc1)CCC3 | -59.4
41 | COc1ccc(OC)c(C2=Nn3c(nnc3-c3cc(OC)c(OC)c(OC)c3)SC2)c1 | -21
42 | O=C(NCc1ccc2c(c1)OCO2)C1CCN(S(=O)(=O)c2ccc(Br)s2)CC1 | -24
43 | COc1ccc(S(=O)(=O)NCc2ccc(C(=O)N(C)Cc3ccco3)cc2)cc1 | -19.1
44 | O=C(c1cc(COc2c(F)cccc2F)on1)N1CCN(C2CCCCC2)C(=O)C1 | -17.5
45 | CCCC(=O)Nc1cc(C(=O)N2CCC3(CC2)OCCO3)ccc1S(=O)(=O)c1ccc(C)cc1 | -14
46 | Cn1nc(C(F)(F)F)c(-c2ccc(Br)cc2)c1NC(=O)c1ccco1 | -63.5

Row | Structure (SMILES) | hERG current change (%, negative = inhibition) at 10uM [%]
47 | C=CCn1c(SCC(=O)C(C)(C)C)nnc1-c1cccs1 | -14.3
48 | CCCS(=O)(=O)N1CCC(C(=O)NCCN2CCC(Cc3ccccc3)CC2)CC1 | -57.6
49 | CCOC(=O)C1(Cc2ccccc2)CCN(Cc2ccc(C)s2)CC1 | -46
50 | COc1ccc(-c2nc(-c3ccc(NC(=O)c4ccncc4)cc3)no2)cc1OC | 7.54
51 | Cc1ccc(NC(=S)N(CCCN2CCOCC2)Cc2ccco2)cc1Cl | -36.6
52 | C/C=C/c1ccc(OCCCNC)c(OC)c1.O=C(O)C(=O)O | -44.6
53 | CCN(CC(=O)Nc1c(F)cccc1F)C(=O)CSCC(=O)Nc1ccc(OC)cc1 | -3.35
54 | CC(=O)Nc1sc2c(c1C(N)=O)CCN(Cc1ccccc1)C2.Cl | -23.3
55 | CCOC(=O)N1CCC(N2C(=O)c3ccc(C(=O)O)cc3C2=O)CC1 | 9.66
56 | COc1ccccc1N1CCN(CC(=O)Nc2ccc3c(c2)OCCO3)CC1 | -6.03
57 | NC(=O)c1ccccc1NC(=O)c1ccc2c(c1)OCO2 | 5.14
58 | O=C(NC(=S)N1CCN(Cc2ccccc2)CC1)c1ccccc1 | 6.47
59 | C#CC1(NC(=O)NC(C)(C)C)CCCCC1 | 15.7
60 | CCOC(=O)C1(CCCc2ccccc2)CCN(C(=O)C(C)n2cncn2)CC1 (stereo not shown) | -29
61 | CCN(C(=O)C1=COCCO1)c1nc2c(C)cccc2s1 | -17.2
62 | O=C(NCC1CC1)Nc1ccccc1 | 16.3
63 | COc1cc(C(=O)NC(=S)NCc2ccco2)cc(OC)c1OC | 1.74
64 | CCc1ccc(OCC(=O)N/N=C(\C)c2ccc(-n3ccnc3)cc2)cc1 | -71.8
65 | COCCCNC(=S)N(Cc1cccnc1)Cc1ccc(OC)c(OC)c1 | 12.4
66 | CCN(CC)S(=O)(=O)c1ccc(C)c(NC(=O)CNCCN(C(C)C)C(C)C)c1.O=C(O)C(=O)O | -75.5
67 | COc1ccccc1OCCNC(=O)C1CC(=O)N(Cc2ccccc2)C1 (stereo not shown) | -10.2
68 | CCOC(=O)CSC1=N/C(=C\c2cc(OC)c(OC)c(OC)c2)C(=O)N1C | -7.36
69 | CCOc1ccccc1NC(=O)C1CCCN(c2c(CC)c(C)nc3ncnn23)C1 (stereo not shown) | -65.1

Row | Structure (SMILES) | hERG current change (%, negative = inhibition) at 10uM [%]
70 | COc1ccc(NC(=O)c2cc(S(=O)(=O)Nc3ccc(OC)cc3)cs2)cc1 | -3.01
71 | CCCCCCn1c(N2CCC(C(N)=O)CC2)nc2c1c(=O)n(C)c(=O)n2C | -56.4
72 | CCC(=O)N(Cc1cc2ccc(C)cc2n2nnnc12)C1CCCCC1 | -32.3
73 | CCCCc1cc(=O)oc2c(C)c(OCC(=O)NCCN3CCOCC3)ccc12 | -82.1
74 | Cc1ccc(N(C(=O)C2CCC(=O)N2)C2(C(=O)NC3CCCC3)CCCCC2)cc1 (stereo not shown) | 0.218
75 | Nc1nc(NCc2ccccc2)n(-c2ccccc2)n1 | 14.9
76 | COc1cccc(CN(C)CC(=O)NCc2ccc(F)cc2)c1OC | 6.98
77 | CCOC(=O)C1(CC2CCCCO2)CCN(Cc2ccc(OC)cc2F)CC1 (stereo not shown) | -54.8
78 | CCC(Sc1nnc(-c2ccc(C)c(Cl)c2)n1CC)C(=O)Nc1nccs1 (stereo not shown) | -20.6
79 | CCS(=O)(=O)N1CCC(C(=O)NCCN2CCN(Cc3ccccc3)CC2)CC1 | 2.07
80 | O=C(CSc1ncn[nH]1)N1CCN(c2nnc(-c3ccccc3)c3ccccc23)CC1 | -0.967
81 | CCN1C(=O)CSc2ccc(C(=O)NC3CCCCC3)cc21 | -5.4
82 | Cc1ccc(C(=O)Cn2c(=N)n(CCN3CCOCC3)c3ccccc32)cc1.[Br-] | -59.9
83 | Cc1ccc(N2C(=O)CC(=O)NC2=O)cc1 | -16.9
84 | Cc1ccc(CN2CCN(Cc3ccc(OCCO)cc3)CC2CCO)o1 (stereo not shown) | 1.29
85 | CCCCNC(=O)CS(=O)Cc1nc(-c2ccc(C)cc2)oc1C (stereo not shown) | -17.5
86 | COC(=O)c1ccccc1S(=O)(=O)N1CCC(C(=O)OC(C)C(=O)Nc2ccc(NC(C)=O)cc2)CC1 (stereo not shown) | -14.6
87 | Cn1c(C(=O)N2CCN(c3nc4ccccc4s3)CC2)cc2sccc21 | -8.35
88 | CC(C)C[C@H](NC(=O)C1CC(=O)N(c2ccc(F)cc2)C1)C(=O)N1CCCCC1 (stereo partly shown) | -0.716
89 | COC(=O)c1cc2c(ccn2-c2ccc(F)cc2)n1Cc1cccc(OC)c1 | 0.0373
90 | CCC(=O)c1ccc(OCC(=O)Nc2ccccc2C(=O)NC2CC2)cc1 | -6.53
91 | CN(C(=O)CC1C(=O)NCCN1Cc1c(F)cccc1Cl)C1CCOCC1 (stereo not shown) | 17.9
